Experimental data published in PubChem BioAssay AID1212 (NMMLSC, 2008).
Active and inactive are the calls of the source.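 The calls were made as follows: active = blocks over 60% of fluorescent estradiol binding at 10 µM; inactive = the rest.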

target: G-protein coupled estrogen receptor 1 (Homo sapiens) (UniProt Q99527); experiment: displacement of E2-Alexa633 from GPER – cell-based, Cos7 GPR30-GFP, flow cytometry, 10 µM, primary screen (AID 1212); settings: fluorescent estrogen competition, at 10 µM; stronger effect = higher value

SMILES | inhibition | outcome
COc1cc2c(cc1OC)C(Cc1ccc(O)cc1)N(C)CC2 (stereo not drawn) | 1% (inactive) | 
COc1ccccc1C1Nc2c(C(=O)O)cccc2C2C3CCC(C3)C12 (stereo not drawn) | 5% (inactive) | 
CCCCOc1cc(OCCCC)c2c3c(c(=O)oc2c1)CCCC3 | 34% (inactive) | 
COc1cc([N+](=O)[O-])cc2c1NC(c1ccccc1Cl)C1CC=CC21 (stereo not drawn) |  | inactive
COc1cc([N+](=O)[O-])cc2c1NC(c1ccccc1)C1CC=CC21 (stereo not drawn) | 34% (inactive) | 
CCOc1cc2c(c([N+](=O)[O-])c1)NC(c1ccc(Cl)cc1)C1CC=CC21 (stereo not drawn) |  | inactive
CC(=O)OC1CC2(C)C(=O)CCC2C2CCc3cc(O)ccc3C12 (stereo not drawn) |  | inactive
O=c1oc2cc(O)ccc2c2c1CCC2 |  | inactive
CC1(C)CC(=O)C=C(NC2CC(C)(C)NC(C)(C)C2)C1 |  | inactive
O=C(O)c1ccc2c(c1)C1C=CCC1C(c1cccc([N+](=O)[O-])c1)N2 (stereo not drawn) | 57% (inactive) | 
COc1cccc(C2NCCc3cc(OC)c(OC)cc32)c1 (stereo not drawn) |  | inactive
COc1ccc2[nH]c3c(c2c1)CCNC3=O | 15% (inactive) | 
CC(Nc1ccc(N2CCNCC2)cc1[N+](=O)[O-])C12CC3CC(CC(C3)C1)C2 (stereo not drawn) |  | inactive
COc1ccc(Oc2ccc3c(c2)c2c4n3CCNC4CCC2)cc1 (stereo not drawn) |  | inactive
CCOC(=O)c1ccc2c(c1)C1C=CCC1C(c1cccc([N+](=O)[O-])c1)N2 (stereo not drawn) | 48% (inactive) | 
O=C1CC(c2ccc3c(c2)OCO3)c2ccc3ccccc3c2N1 (stereo not drawn) |  | inactive
COc1ccc(C2(CNCC(N)=O)CCCC2)cc1OC |  | inactive
Cc1nc2ccccc2n1-c1cc(C(C)(C)C)c(O)c(C(C)(C)C)c1 |  | inactive
CCOc1cc2c(cc1OCC)C(C1CCCCC1)NCC2 (stereo not drawn) |  | inactive
CSC(=O)CNC1(Cc2ccc(O)cc2)CCCCC1 |  | inactive
CC(C)COc1ccc2c(c1)c1c3n2CCNC3CCC1 (stereo not drawn) |  | inactive
CCCCc1cc(=O)oc2c(C)c(O)ccc12 |  | inactive
Cc1oc2ccc(OCC#N)cc2c1C(=O)OC(C)C |  | inactive
CCCCc1cc2c(=O)c(-c3ccccn3)coc2cc1O | 3% (inactive) | 
CCCc1cc(=O)oc2c(C)c(OC3CCCCC3=O)ccc12 (stereo not drawn) |  | inactive
CCOc1ccc(NS(=O)(=O)c2ccc3c(c2)[C@H]2C=CC[C@H]2[C@@H](c2ccc([N+](=O)[O-])cc2)N3)cc1 | 55% (inactive) | 
CCOC(=O)c1c(N)sc2c1CC(C)(C)NC2(C)C | 10% (inactive) | 
CCOc1ccc(NS(=O)(=O)c2ccc3c(c2)[C@H]2C=CC[C@H]2[C@@H](c2ccc(C(=O)O)cc2)N3)cc1 | 100% (active) | 
